Measured values reported in the supplement of paper PMC3334620.
The full ranking holds about 33,000 sequences; the median of “E-score (-0.5 to 0.5)” is about -0.041, and the highest 2% start at about 0.37. What follows is part of a selection rich in the highest values, with near analogues and random picks from the rest.

target: T1, Ecm22 (UniProt Q05958); test: PBM E-score (8-mer binding enrichment) (E-score (-0.5 to 0.5)); higher = stronger / more preferred TF binding; details: protein concentration: 200 nM; construct: GST-full length
T1 sequence: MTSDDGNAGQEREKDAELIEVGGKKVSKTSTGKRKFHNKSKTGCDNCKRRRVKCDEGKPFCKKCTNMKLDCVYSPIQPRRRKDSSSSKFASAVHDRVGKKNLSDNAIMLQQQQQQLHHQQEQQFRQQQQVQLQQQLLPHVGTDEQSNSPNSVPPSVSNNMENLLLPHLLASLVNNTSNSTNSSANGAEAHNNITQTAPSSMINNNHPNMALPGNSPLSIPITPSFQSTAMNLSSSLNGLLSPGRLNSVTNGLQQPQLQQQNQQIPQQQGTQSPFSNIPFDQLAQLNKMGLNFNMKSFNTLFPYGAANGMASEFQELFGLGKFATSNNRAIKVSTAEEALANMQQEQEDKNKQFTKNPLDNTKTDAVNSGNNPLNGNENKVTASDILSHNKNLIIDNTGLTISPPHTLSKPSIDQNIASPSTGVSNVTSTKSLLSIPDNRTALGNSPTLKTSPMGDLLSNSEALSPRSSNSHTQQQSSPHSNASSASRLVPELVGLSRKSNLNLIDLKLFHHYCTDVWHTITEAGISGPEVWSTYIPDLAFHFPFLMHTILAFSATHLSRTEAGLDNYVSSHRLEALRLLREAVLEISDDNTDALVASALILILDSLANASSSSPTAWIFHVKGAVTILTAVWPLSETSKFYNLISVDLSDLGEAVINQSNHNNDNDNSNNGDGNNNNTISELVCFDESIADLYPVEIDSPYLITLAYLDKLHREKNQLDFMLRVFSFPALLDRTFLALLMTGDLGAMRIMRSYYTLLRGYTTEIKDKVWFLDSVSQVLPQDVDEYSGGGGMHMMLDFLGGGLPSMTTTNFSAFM
In short: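 For each ungapped eight-base word taken together with its reverse complement, the Universal PBM Analysis Suite assigned an E-score. Binding data came from GST-tagged yeast transcription factors, applied at about 100-200 nM, on universal all-10-mer Agilent arrays made double-stranded by primer extension. Fluorescent anti-GST marked bound protein, and scans were normalised with masliner.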

Point of comparison: ATATACGG, “PBM E-score” value 0.441. Against it:
- AGAAGACA — lower, 0.011
- GTGTTTCA — lower, -0.0721
- GTCCTGGA — lower, -0.225
- TTAATAAA — lower, 0.169
- GCGAACGC — lower, 0.138
- GCGAACTA — lower, 0.114
- ACGAACGA — higher, 0.447
- TCGAACGA — lower, 0.373
- TCGAACAA — lower, 0.109
- TCGAACCA — lower, -0.029
- ACGAACGG — lower, 0.392
- CCGAACGA — lower, 0.357
- GCGAACGA — lower, 0.397
- CCGAACGG — lower, 0.222
- ACGAACGC — lower, 0.362
- ACGAACGT — lower, 0.307
- CCACCGGG — lower, -0.108
- GATTTCCA — lower, -0.146
- CTGCTCTA — lower, 0.0645
- ATGCTGAG — lower, -0.31
- AGCCGGAA — lower, -0.0725
- ACCAATGA — lower, -0.061
- CAACAACG — lower, 0.209
- ATAGTCGC — lower, 0.146
- CCTCTAAA — lower, -0.193
- GACTTAGC — lower, -0.147
- GGCATCCC — lower, -0.315
- CAAGCAAC — lower, 0.00354
- AGAGGCCA — lower, -0.203
- CTACCAAG — lower, -0.23
- AGGAACGC — lower, 0.208
- AGGAACAG — lower, -0.257
- AGGAACGG — higher, 0.459
- AAAGACGC — lower, -0.118
- AAATTGAA — lower, -0.166
- AAACGGTT — lower, 0.262
- CGAACGCC — lower, 0.0398
- CGAACGCG — lower, 0.198
- CGAACGAC — lower, 0.389
- CGAACGTC — lower, 0.0995
- CGAACGGA — lower, 0.24
- AGAACGTG — lower, -0.0515
- CTAACGAG — lower, 0.331
- AGAACGAG — higher, 0.45
- ACAACGAG — lower, 0.288
- AGAACGGA — lower, 0.0615
- GGAACGGA — lower, 0.435
- CGAACGAG — lower, 0.428
- ATGGTTAG — lower, -0.0935
- GAGGCGTA — lower, 0.155
- TAAGGATA — lower, 0.00857
- GGCATTAC — lower, -0.132
- GAGTTGAA — lower, 0.04
- GGAACGAC — higher, 0.491
- AGAACGAC — lower, 0.425
- ATAACGAA — lower, 0.185
- ATAACGAC — lower, 0.203
- GGAACGCC — lower, 0.051
- TTAACGAA — lower, 0.411
- CGAACGAA — lower, 0.393
- CGAACGTA — lower, 0.214
- CTAACGAA — lower, 0.219
- CGAACAAA — lower, 0.2
- AGAACGTC — lower, -0.0743
- GTAACGAC — lower, 0.289
- AATGTCCG — lower, 0.127
- GCGAAGTA — lower, 0.112
- ACCACTGC — lower, -0.25
- GGTGCCAA — lower, -0.179
- AATGGGGG — lower, -0.268
- CAAGGGAG — lower, 0.062
- ACGCCCAC — lower, -0.181
- GGAAACAC — lower, 0.0703
- TACGGACA — lower, 0.258
- GGAACGAA — higher, 0.489
- AGAACAAA — lower, 0.0892
- GGAACGTA — lower, 0.353
- TGAACAAA — lower, 0.165
- AGAACGAT — lower, 0.342
- TGAACGAA — lower, 0.434
- GGAACGCA — lower, 0.23
- TGAACGCA — lower, 0.0733
- AGAACGAA — lower, 0.422
- ACAGAAGT — lower, -0.182
- CCTAAGTA — lower, 0.0729
- TACGACCA — higher, 0.449
- AACGACCG — lower, 0.407
- GACGACCA — lower, 0.097
- GACGACCC — lower, -0.108
- ACCGACCG — lower, 0.278
- CACGACCG — lower, 0.0498
- CACGACCA — lower, 0.0103
- TGCGACCA — lower, 0.215
- TCCGACCA — lower, 0.16
- AACGACCA — lower, 0.424
- CACGACCC — lower, -0.0107
- AACGACCC — lower, 0.386
- CGGCGTTA — lower, 0.0563
- AGCAATTA — lower, -0.107
- CCCAGGTC — lower, -0.218
- AAGTTGGT — lower, 0.0141
- CTCAAGTA — lower, -0.142
- CATAACAC — lower, 0.0539
- AGCCTCTC — lower, -0.117
- CGATAAAC — lower, 0.259
- GACTTTTA — lower, -0.222
- CAGGCTGC — lower, -0.272
- ATGCCATA — lower, 0.0201
- GATAGACC — lower, 0.0888
- AGCGACCT — lower, 0.0578
- ACCGACCT — lower, 0.0975
- AACGACCT — lower, 0.385
- GGACTGGA — lower, -0.323
- AACTGGGC — lower, -0.0689
- ACGTTAAA — lower, 0.213
- TCGTAAGA — lower, 0.407
- CCGTAACA — lower, 0.2
- CCGTAAGA — lower, 0.164
- ACGTATCA — lower, 0.281
- GCGTAACA — lower, 0.00254
- TCGTAACA — lower, 0.425
- TCGTATCA — higher, 0.463
- GCGTATCA — lower, 0.114
- TCGTTAAA — lower, 0.44
- CCGTTAAA — lower, 0.278
- ACGTAAGA — lower, 0.105
- AATGGGCA — lower, -0.0348
- AGAAATAA — lower, -0.0747
- AGAAGCCA — lower, -0.0549
- ACGAGTGG — lower, 0.331
- ATTTTCCA — lower, -0.0726
- GCGTAAAA — lower, 0.217
- ACGTAAAA — lower, 0.243
- TCGTAAAA — higher, 0.476
- GGCAGGGA — lower, -0.148
- AATTCAGA — lower, -0.0476
- CTCGTTGA — lower, 0.277
- ATCGTTGC — lower, 0.347
- CTCGTTGC — higher, 0.445
- CGCGTTTC — lower, 0.0578
- CTCGTTTC — higher, 0.453
- CACGTTTC — lower, -0.0133
- CTGCAAAA — lower, -0.0893
- ACGGGTTA — lower, 0.217
- ACGCATCA — lower, 0.0479
- ATTCGGAC — lower, 0.163
- CCGGGTAC — lower, 0.291
- ATTTGAAC — lower, 0.0528
- CTCAGCTC — lower, -0.0614
- ATCATCTC — lower, 0.0439
- GTAAACAA — lower, 0.279
- CTATCGAA — lower, 0.0456
- CTATCGTA — lower, 0.406
- ATATCGTG — lower, 0.147
- GTATCGTA — lower, 0.421
- ATATCGTA — lower, 0.413
- CTATCGTC — lower, -0.0492
- GTATCGGA — lower, 0.199
- ATATCGTC — lower, 0.0456
- GTATCGAA — lower, 0.161
- AGGCTTGC — lower, -0.219
- CCAAGACA — lower, -0.257
- AAGCTGGG — lower, -0.271
- AAACTGAC — lower, 0.00573
- AAGTGGCC — lower, -0.248
- ACCCTACC — lower, -0.0742
- ATATACGC — lower, 0.299
- CTATACTC — lower, 0.0609
- ATATACAA — lower, 0.0401
- ATATACCG — lower, 0.21
- ATATACGA — higher, 0.49
